# Bioassay records deposited in PubChem BioAssay by The Scripps Research Institute Molecular Screening Center.
# IDE inh – human IDE inhibitors in live cells, primary screen, fluorescence polarization, HEK cells, FAbetaB substrate. FAbetaB cleavage. AID 434962, 2010. hit rate 0.41% among 320,000. Insulin-degrading enzyme (Homo sapiens), P14735. inhibition, % at 5.59 µM;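 active = percent inhibition above the average of all tested compounds plus 3 SD, set per screening campaign, cut at about 16% in these data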;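 also: IDE supplied by intact live HEK cells; FP after avidin binding of uncleaved biotin substrate so inhibition keeps polarization high; 0% = DMSO wells and 100% = 60 µM reference IDE inhibitor Ii1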
# eLon inh – inhibitors of E. coli Lon protease, primary screen, biochemical, fluorescence polarization; P0A9M0; hit rate 0.42% among 360,000; purified E. coli Lon protease; inhibition, % at 7.94 µM; in the data active = inhibition above about 13%, passing the limit was not always enough;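 also: 0% = enzyme with probe and DMSO and 100% = no enzyme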
# PKA-R1A act – activators of PKA-R1A holoenzyme, primary screen, biochemical, fluorescence polarization, Cy5-IP20, bovine R1A, mouse PKAc. cAMP-dependent protein kinase type I-alpha regulatory subunit (Bos taurus) + …. PKA-R1A dissociation; scaled: DMSO 0%, 113 µM cGMP 100%. activation, % at 11.4 µM. hit rate 0.083% among 340,000;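 active = percent activation above the mean of all tested compounds plus 3 SD, cut at about 19% in these data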;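 also: higher means more PKAc released from R1A so a rise in polarization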
# PKA-R2B act – activators of PKA-R2B holoenzyme, primary screen, biochemical, fluorescence polarization, Cy5-IP20, human. PKA-R2B holoenzyme dissociation; R2B truncated from residue 108, S112A mutant; 0% DMSO only, 100% 113 µM cGMP. activation, % at 11.4 µM. AID 504700, 2011. hit rate 0.079% among 340,000. cAMP-dependent protein kinase catalytic subunit beta (Homo sapiens) + cAMP-dependent …;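 active = activation above a cutoff set at the mean over all compounds plus 3 SD, cut at about 18% in these data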;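 also: higher means more holoenzyme dissociation and a rise in polarization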
# Target sequence (P31323 whole entry, looked up, other chains not shown, the tested form may be a part): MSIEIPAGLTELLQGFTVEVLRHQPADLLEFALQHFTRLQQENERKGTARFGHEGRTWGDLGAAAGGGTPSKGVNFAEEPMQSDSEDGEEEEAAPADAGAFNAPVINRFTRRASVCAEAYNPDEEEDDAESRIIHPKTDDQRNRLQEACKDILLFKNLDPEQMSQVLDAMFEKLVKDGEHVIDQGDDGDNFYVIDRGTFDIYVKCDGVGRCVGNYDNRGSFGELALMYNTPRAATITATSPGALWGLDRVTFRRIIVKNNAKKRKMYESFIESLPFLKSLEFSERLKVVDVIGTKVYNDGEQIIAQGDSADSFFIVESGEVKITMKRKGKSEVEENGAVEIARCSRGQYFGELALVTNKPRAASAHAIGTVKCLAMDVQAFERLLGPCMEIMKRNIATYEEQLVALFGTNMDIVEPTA
# IDE act – human IDE activators in live cells, primary screen, fluorescence polarization, HEK cells, FAbeta-B substrate | Insulin-degrading enzyme (Homo sapiens), P14735 | FAbeta-B cleavage; 0% vehicle, 100% cell-free pure enzyme wells | activation, % at 5.96 µM | hit rate 0.073% among 340,000 | AID 493087, 2011;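 active = activation above the mean of all tested compounds plus 3 SD, set per screening campaign, cut at about 17% in these data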
# Rin1 Abl inh – inhibitors of Rin1-Abl protein binding, primary screen, biochemical, TR-FRET; Tyrosine-protein kinase ABL1 (Homo sapiens) + Ras and Rab interactor 1 (Homo sapiens), …; inhibition, % at 7.35 µM; hit rate 0.4% among 360,000; AID 588664, 2011; in the data active = inhibition above about 5%, passing the limit was not always enough
# eLon confirm – E. coli Lon protease inhibitor retest, confirmation, biochemical, fluorescence polarization | AID 602230, 2012 | inhibition, % at 7.94 µM | hit rate 31% among 1,400 | purified E. coli Lon | shares compounds with eLon inh; in the data active = inhibition above about 16%;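 also: 0% = enzyme with probe and DMSO and 100% = no enzyme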
# Active calls of the source: *; nt = not tested or not shown; + = active, no number; ! = a repeat was not active. Hits are enriched below; roughly 1.3% of the tested compounds scored in any of these assays.
SMILES,IDE inh,eLon inh,PKA-R1A act,PKA-R2B act,IDE act,Rin1 Abl inh,eLon confirm
Cc1cc(C(N)=O)c2ccccc2n1,-1.3,-5.8,-0.3,-1.3,-0.2,2.2,nt
O=C(O)CC(NNC(=O)c1ccccc1)C(=O)Nc1cccc([N+](=O)[O-])c1 (stereo unspecified),-1.1,16.3*,-0.3,-7.8,-6.3,-0.8,12.0
COc1ccc(N2C(=O)c3cccc4c(N(C)CCO)ccc(c34)C2=O)cc1,nt,66.7*,2.4,-1.6,-44.6,-20.2,21.7*
CN(Cc1cnccn1)C(=O)C1CCC(=O)N(CCc2ccc(Cl)cc2)C1 (stereo unspecified),4.2,-2.3,10.3,1.0,4.8,2.5,nt
O=c1cc(-c2ccc(O)cc2)oc2c1ccc1ccccc12,6.7,-1.6,-17.2,-8.1,0.1,1.1,nt
CCOC(=O)CSc1nc2cc(C)ccc2cc1C#N,5.2,26.9*,-1.1,-13.3,-4.3,-0.7,8.9
O=C(O)C1CCCC2CN3CCc4c([nH]c5ccccc45)C3C(O)C21 (stereo unspecified),2.6,20.3*,-13.5,-5.4,2.7,3.0,2.0
CC(=O)Nc1ccc(NC(=S)NC(=O)/C=C/c2ccc(Cl)cc2)cc1,-4.3,1.6,0.5,-12.9,-4.6,-1.1,nt
CCN1C(=O)c2ccccc2S(=O)c2ccc(C(=O)N3CCCCCC3)cc21 (stereo unspecified),1.8,44.8*,-4.2,-3.0,6.9,-2.0,-52.5
Cc1ccc(N(CC(O)CN2CCOCC2)S(=O)(=O)c2ccc([N+](=O)[O-])cc2)cc1 (stereo unspecified),-4.4,16.7*,-3.5,-5.3,1.7,1.9,-12.9
Cc1cc(Br)ccc1OCC(=O)NNC(=O)c1cnccn1,-1.3,70.8*,-0.4,-2.8,3.3,2.5,-7.3
COc1ccc(N=Nc2nc3cc(Br)c(Br)cc3n2C)c(OC)c1,-17.6,162.9*,-0.7,-2.5,11.1,0.8,127.9*
O=C(O)C(Cc1ccccc1)N1C(=O)/C(=C/C=C/c2ccco2)SC1=S (stereo unspecified),nt,-3.6,3.1,3.7,-12.1,7.0,nt
COc1ccc(/C=N\NC(=O)/C(=C\Nc2nccc(C)n2)NC(=O)c2ccccc2)cc1,12.7,-3.8,-6.9,-7.0,-0.8,1.2,nt
NC(=O)c1cc2c3ccccc3ccn2c1-c1ccccc1,0.3,25.3*,-3.4,-5.8,5.0,1.1,18.2*
O=C(CCc1nc2ccccc2[nH]1)Nc1ccccc1F,7.4,13.9*,-6.1,11.5,-0.2,-1.5,0.5
Cc1ccccc1Nc1nc(N)nc(CSc2nnc(-c3ccccc3)n2C)n1,3.4,8.0,-9.2,-6.1,-0.8,-1.2,nt
CC(=O)N1CCc2c(sc(NC(=O)C3CCCN3S(=O)(=O)c3cccs3)c2C(N)=O)C1 (stereo unspecified),13.2,40.5*,-1.9,-8.0,-5.9,-2.9,13.9
c1ccc2c(c1)CCCN2Cc1nnc2n1CCCCC2,-0.9,65.7*,-5.9,1.6,2.0,-3.5,-42.4
CCOC(=O)C1CCN(CC(=O)Nc2cc(S(=O)(=O)N3CCCCC3)ccc2Cl)CC1,nt,23.1*,-10.0,-2.2,3.8,-2.1,3.3
Nc1ccc2c3c(cccc13)-c1ccccc1-2,nt,188.6*,-6.3,0.4,-22.0,2.3,+
COc1ccc(NC(=O)CSc2nnnn2-c2ccc(OC)cc2)cc1,-5.4,-1.2,-4.4,-5.6,6.2,1.4,nt
CCCCCCSC1=C(C#N)C(=O)NC2(CCCCC2)S1,2.6,-5.1,1.2,3.3,5.6,0.1,nt
O=C1C2ON(c3ccccc3)C(c3ccccn3)C2C(=O)N1c1ccc(Br)cc1 (stereo unspecified),-1.5,15.5*,7.9,6.8,2.8,0.6,11.5
COc1cc(OC)c(OC)cc1CNc1nnnn1C,2.0,1.1,-6.6,-6.0,6.4,-6.5,nt
SMILES,IDE inh,eLon inh,PKA-R1A act,PKA-R2B act,IDE act,Rin1 Abl inh,eLon confirm
COc1ccc(NC(=O)c2sc3nc(-c4cccnc4)ccc3c2N)cc1,10.3,4.4,-8.2,13.8,-9.8,2.1,nt
O=C(Nc1ccc(S(=O)(=O)Nc2ncccn2)cc1)c1ccc(Br)s1,2.1,27.7*,2.6,-4.6,2.8,-3.4,34.2*
COc1ccccc1NC(=O)COc1ccc(C(=O)OCC(=O)N2CCCC2=O)cc1OC,3.6,2.9,4.4,-2.2,-3.5,1.4,nt
CCc1ccc(NC(=O)[C@H](C)NC(=O)C2CCN(C(=O)[C@@H](NC(=O)OC(C)(C)C)C(C)C)CC2)cc1,2.0,3.4,-5.8,-3.2,-3.0,4.8,nt
O=C1c2cccc3c(O)ccc(c23)C(=O)N1c1ccc(Cl)cc1,-32.2,+,-1.8,0.9,52.2*,-8.2,+
O=S(=O)(c1ccc(F)cc1)N1CN(Cc2ccco2)c2nc3ccccc3nc21,2.5,44.0*,7.7,0.0,-4.9,0.1,-37.4
C=CCOc1ccc(C2OC34CCCCC3C(C#N)(C#N)C2(C#N)C(=N)O4)cc1 (stereo unspecified),3.4,31.3*,-0.3,5.8,0.3,-0.6,21.0*
CCc1nnc(NC(=O)C2CC(=O)N(c3ccc(C)cc3)C2)s1 (stereo unspecified),0.0,-7.1,7.3,5.1,2.8,0.3,nt
O=C(COCC(=O)N/N=C/c1ccc(F)cc1)N/N=C/c1ccc(F)cc1,3.0,3.3,-12.4,8.0,4.6,-0.1,nt
O=C1c2sc3nc4n(c(=O)c3c2CCC1Br)CCCCC4 (stereo unspecified),5.2,-2.8,-9.7,-0.4,2.3,0.2,nt
CCC(CC)c1nnc(NC(=O)Oc2ccccc2)s1,4.1,1.7,7.5,11.3,5.8,1.8,nt
Cc1ccccc1Nc1nc(N)[nH]c(=O)c1N=O,nt,25.9*,nt,nt,nt,-7.2,-5.6
O=C(Nc1ccc(Cl)cc1)Nc1ccc(S(=O)(=O)Nc2ncccn2)cc1,-5.3,64.7*,1.7,-3.5,-1.7,-0.4,48.1*
O=C1c2cccc3cc([N+](=O)[O-])cc(c23)C(=O)N1/N=C/c1ccc(O)cc1O,0.5,16.6*,-8.0,14.7,3.8,-11.3,19.8*
N#Cc1nc2ccccc2n1OCc1ccccc1,nt,-2.6,-5.5,5.1,nt,-2.6,nt
